FLuc inh = blocks purified firefly luciferase enzyme activity; P08659; purified P. pyralis luciferase, luminescence, biochemical; Potency, µM (series often up to 115 µM), usual class: inhibitors; 76,000 tested, 2.5% active; AID 1347043; also: nearly all actives have a fitted effect of over 65% in size
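Cell-free enzyme assay, 10nM P. pyralis luciferase, luciferin and ATP each at 10uM. Inhibition profiled over a 6-point titration, read as luminescence.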
hNpr1 antagonist = human Npr1 receptor antagonism | P16066 | HEK293 hNpr1 GloSensor cGMP, ANP-stimulated luminescence | Potency, µM (series often up to 46.3 µM), for inactives: top-dose activity change, negative = inhibition, actives largely listed as inhibitors | 76,000 tested, 1.6% active; calls by dose curve; also: nearly all actives have a fitted effect of over 60% in size
Target sequence (P16066 whole entry, looked up): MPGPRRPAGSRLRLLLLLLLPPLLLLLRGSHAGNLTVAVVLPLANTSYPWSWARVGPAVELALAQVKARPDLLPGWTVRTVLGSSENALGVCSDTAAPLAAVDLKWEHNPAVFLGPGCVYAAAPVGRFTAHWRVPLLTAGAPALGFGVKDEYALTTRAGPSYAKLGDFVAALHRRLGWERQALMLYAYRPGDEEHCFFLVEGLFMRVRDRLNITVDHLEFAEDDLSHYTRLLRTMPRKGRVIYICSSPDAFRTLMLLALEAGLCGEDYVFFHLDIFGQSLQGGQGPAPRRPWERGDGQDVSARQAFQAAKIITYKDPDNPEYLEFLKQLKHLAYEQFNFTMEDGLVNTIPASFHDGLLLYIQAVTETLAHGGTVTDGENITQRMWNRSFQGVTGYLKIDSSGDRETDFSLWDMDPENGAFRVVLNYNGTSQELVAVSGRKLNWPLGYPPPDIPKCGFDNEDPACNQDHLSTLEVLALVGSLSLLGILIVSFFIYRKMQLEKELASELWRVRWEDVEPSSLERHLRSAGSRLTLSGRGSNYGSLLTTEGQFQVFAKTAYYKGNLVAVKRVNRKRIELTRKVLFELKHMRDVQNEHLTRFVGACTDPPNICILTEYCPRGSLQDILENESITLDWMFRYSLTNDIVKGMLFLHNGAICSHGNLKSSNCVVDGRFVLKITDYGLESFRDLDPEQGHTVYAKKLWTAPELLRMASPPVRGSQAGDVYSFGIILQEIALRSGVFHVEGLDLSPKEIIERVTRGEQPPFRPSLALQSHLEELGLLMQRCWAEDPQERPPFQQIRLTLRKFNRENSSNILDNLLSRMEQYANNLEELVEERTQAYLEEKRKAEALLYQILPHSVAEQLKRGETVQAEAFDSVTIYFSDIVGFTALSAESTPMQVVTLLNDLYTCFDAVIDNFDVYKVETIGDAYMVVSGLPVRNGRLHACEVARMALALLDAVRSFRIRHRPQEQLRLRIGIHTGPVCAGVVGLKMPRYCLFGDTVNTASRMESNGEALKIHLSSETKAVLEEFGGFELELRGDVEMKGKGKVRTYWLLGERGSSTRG
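Compound pre-incubated 30 min at room temperature on GloSensor-loaded HEK293 cells stably carrying hNpr1 and the pGS-40F cGMP biosensor. Stimulation uses hNppA at 0.1 nM final; luminescence is taken at baseline and 20 min post-agonist.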
HEK293 tox = cytotoxic compounds in HEK 293 cells; HEK 293 viability, ATP luminescence (CellTiter-Glo), 48-72 h; Potency, µM (top dose mostly 115 µM), inactives show at the top dose activity change, negative = cytotoxicity, most hits filed as inhibitors; 94,000 tested, 6.6% active; also: nearly all actives have a fitted effect of over 60% in size
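Viability of HEK 293 cells, plated at 250 cells/well, was judged by cellular ATP after compound treatment for 48 or 72 hr. Luminescence was imaged 10 min after CellTiter-Glo addition at room temperature.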
NIH3T3 tox = kills NIH 3T3 cells | NIH 3T3 viability, CellTiter-Glo ATP luminescence, 48-72 h | AID 1345082 | Potency, µM (highest dose often 96.7 µM), for inactives: at the top dose activity change, negative = cytotoxicity, usual class: inhibitors | 94,000 tested, 4.3% active; also: nearly all actives have a fitted effect of over 55% in size
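First NIH 3T3 cells are plated at 400 cells/well; next compound is pinned in; then plates incubate 48 or 72 hr at 37 °C; finally CellTiter-Glo is added and luminescence read after 10 min.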
* hit, by the source's call; i = inactive; ? = inconclusive; nt = no result given; ! = not active in a repeat; [ ] = remark or other dose. Most compounds without a hit are left out; they make up all but 11% or so of the library. Unless noted, calls follow the shape of the dose curve; as a rule, active = well fitted curve in the direction sought with a large enough effect; inconclusive = small, poorly fitted or top-dose-only effect, or another doubt; inactive = no such curve, though single readings can be large; an effect the other way counts as inactive or inconclusive. % is scaled to controls: 0 for no effect and ±100 for the full control effect; potency is read from the fitted curve at half-maximal effect.

SMILES	FLuc inh	hNpr1 antagonist	HEK293 tox	NIH3T3 tox
Cc1ccc2nc([C@H]3CCN(Cc4ccccn4)C3)[nH]c2c1	40µM*	-6%[70.6 µM]	50µM*	?
COC(=O)[C@@H]1Cc2c([nH]c3ccccc23)[C@H]2C[C@@H](NCCN3CCOCC3)C[C@@H](c3ccc(C(F)(F)F)cc3)N21	i	?	7.9µM*	14µM*
Cc1ccc(-c2cccc(CN3CCCC3C(=O)NC3CCCCC3)c2)cc1Cl (centres undefined)	nt	nt	-25%	-23%
Cc1ncsc1CN1CCCCCCNC(=O)[C@@H]2C[C@@H](C(=O)N3CCc4ccccc4C3)C[C@@H]21	i	-18%	89µM*	-19%
CC1=C[C@@H](CNC2CCN(C)CC2)[C@H](C(C)C)C[C@H]1Cc1nc2ccc(F)cc2[nH]1	i	-4%[70.6 µM]	71µM*	?
CCN1c2cc(C(=O)Nc3ccc(Cl)c(F)c3)ccc2C(=O)N2CCCCCC21 (centres undefined)	i	0%	?	?
Cn1nc(C(=O)N2CCCN(c3cc(-c4ccc(Cl)cc4)[nH]n3)CC2)c2ccccc21	i	-27%	40µM*	?
OC[C@@H]1CN(C2CCC2)C[C@H]1c1nc(-c2ccncc2)no1	45µM*	2%	-15%	-3%
COc1ccc(C(=O)N2CCN3CCS(=O)(=O)N(C4CC4)C(=O)C3C2)c(OC)n1 (centres undefined)	nt	nt	-10%	-7%
O=C(CCl)N1CCC2(CC1)CC(c1cccc(C(F)(F)F)c1)=NO2	nt	nt	79µM*	?
Cc1nc(C(=O)N2CCOc3c(O)cc(-c4cccc(Cl)c4)cc3C2)c(C)o1	i	?	40µM*	?
CCCc1noc(-c2ccn3c(CNC(=O)c4ccc(CC)cc4)nnc3c2)n1	i	0%	-2%	-23%
Cc1noc(-c2nc(-c3cccc(Cl)c3)no2)n1	?	-4%	?	1%
COc1cccc(-c2cccc(CN3CCCC3C(=O)N3CCCC(C)C3)c2)c1 (centres undefined)	nt	nt	50µM*	?
Cc1noc(C)c1Cc1ccc(C(=O)N2CCC(C)(c3noc(-c4cccnc4)n3)CC2)o1	i	-23%	?	32µM*
CNC(=O)c1cccc(-c2cnc3[nH]cc(CC(=O)NCC(C)C)c3c2)c1	i	1%[70.6 µM]	?	35µM*
Cc1nn(-c2ccc(C(C)(C)C)cc2)c(C)c1[C@@H]1C=C[C@@H](NC(=O)c2cccs2)C1	20µM*	-10%[70.6 µM]	35µM*	?
O=C(c1ccncc1)N1CCC(n2cc(-c3nc(-c4ccccc4)no3)nn2)CC1	?	-29%	?	32µM*
COc1ccccc1-c1nnc2ccc(C(=O)NCC3CC3)cn12	nt	nt	3%[172 µM]	-22%[138 µM]
Cc1ccc(C)c(N2CCN(C(=O)c3cc4n(n3)CC(c3ccc(Cl)cc3)OC4)CC2)c1 (centres undefined)	i	-20%	45µM*	?
Cc1cnc(CNC(=O)c2cc(CN3CCC(Cc4ccccc4)CC3)on2)cn1	i	-2%	?	-20%
CC(=O)Nc1ccc(CN2CCC3(CC2)CC(c2cccc(C(F)(F)F)c2)=NO3)cc1	i	-7%	40µM*	35µM*
COc1ccccc1Nc1ccnc(N2CCCC(C(=O)NCCc3ccccc3F)C2)n1 (centres undefined)	nt	nt	35µM*!	?
COCC1CN(C)CC12CCN(S(=O)(=O)c1ccc3c(c1)OCCO3)CC2 (centres undefined)	i	-21%	?	?
Cc1nn2c(c1-c1ccccc1-c1ccccc1)N(C(=O)COc1ccccc1)CCC2	i	-26%[70.6 µM]	?	?
SMILES	FLuc inh	hNpr1 antagonist	HEK293 tox	NIH3T3 tox
CC(C)(C)c1cc(CC2(NCc3ccc(OC(F)(F)F)cc3)COC2)no1	i	4%[70.6 µM]	?	112µM*
COc1ccccc1C(=O)N1CCC2(CC1)OC(=O)N(CCOc1ccccc1)C2(C)c1cccnc1 (centres undefined)	i	-2%	-23%	?
Cc1noc(C)c1Cc1ccc(C(=O)N2CCC(C)(c3noc(-c4ccccn4)n3)CC2)o1	i	-30%	45µM*	?
COCc1ccc2c(c1)c(OC(C)(C)C(=O)NCCCN1CCCC1=O)nn2CCC(C)C	i	-2%	-1%	32µM*
CCCCN(C)C(=O)c1cccc2c1CCN2C(=O)Nc1ccc(OC)cc1	18µM*	-8%	?	-21%
COc1ccc(-c2noc([C@@H]3Cc4nc[nH]c4CN3Cc3cccs3)n2)cc1	71µM*	-17%[70.6 µM]	?	89µM*
O=C1CCc2cc(NC(=O)c3cccc(C(F)(F)F)c3)ccc2N1	i	0%	?	?
COc1ccc2[nH]c3c(c2c1)CCNC31CCN(C(=O)c2cccs2)CC1	i	-21%	8.9µM*	?
COc1ccc(-c2[nH]nc3ncc(C(=O)N4CCC(c5ccccc5)CC4)nc23)c(C)c1	i	-17%[70.6 µM]	?	?
COc1ccc(C(=O)N2CCC(C(=O)N3CCCC3c3nc4ccncc4[nH]3)CC2)cc1 (centres undefined)	nt	nt	-9%	-5%
COc1cccc(NC(=O)c2ccc3c(c2)C(O)CCCCCN3C)c1 (centres undefined)	35µM*	-23%	?	?
O=C(Nc1cc(F)cc(F)c1)c1cnc(-c2ccc(F)cc2)nc1-c1ccncc1	?	?	22µM*	20µM*
O=C(NCCN1CCOCC1)c1ccc(-c2ccc(N3CCCCC3)nc2)cc1	32µM*	-11%	?	?
CCC(=O)NC1CCN(c2ccnc3ccnn23)CC1	nt	nt	i	i
Cc1cc(C)cc(C(=O)NC2CCCN(c3cc(-c4ccc(F)cc4)[nH]n3)C2)c1 (centres undefined)	i	-10%	45µM*	?
CCOc1ccc(C(=O)NC2CCN(c3cnn(CC4CC4)c(=O)c3)CC2)cc1	i	-4%	-7%	-15%
Cc1cc(C)cc(C(=O)N2CCCN(c3cc(-c4ccc(Cl)cc4)[nH]n3)CC2)c1	i	-27%	45µM*	?
COc1ccc(-n2c(=O)c(C(=O)NCc3ccccc3F)nc3cccnc32)cc1	nt	nt	i	-5%
COc1ccccc1C(=O)N1CC(Oc2ccc(-c3noc(-c4ccncc4)n3)cc2)C1	nt	nt	?	35µM*
Cc1nc2c(c(-c3ccc(O)cc3)n1)CN(C(=O)C1CCCC1)CC2	i	7%	40µM*	?
COc1ccc(-c2cnc3[nH]cc(CC(=O)Nc4cccc(F)c4)c3c2)cc1	i	-30%[70.6 µM]	?	?
COCc1cc(=O)n(CC(=O)Nc2cccc(F)c2)c(N2CCOCC2)n1	i	-5%	6%	-17%
COC(=O)[C@@H]1Cc2c([nH]c3ccccc23)[C@H]2C[C@@H](NCCNC(C)=O)C[C@@H](c3ccc(C(F)(F)F)cc3)N21	i	-9%	25µM*	20µM*
COc1ccc(-c2ccc(C(=O)NCc3ccccc3)c(Cl)c2)nn1	nt	nt	-29%	-20%
Cn1cc(-c2cnc3[nH]cc(CC(=O)Nc4ccccc4Cl)c3c2)cn1	i	5%[70.6 µM]	-11%[172 µM]	?

Assay outcomes deposited in PubChem BioAssay by National Center for Advancing Translational Sciences (NCATS).
